Measured values taken from PubChem BioAssay AID588689 (Southern Research Specialized Biocontainment Screening …, 2011).
Among all 340,000 compounds or so, about 1,000 (0.29%) were called active. No stated cut-off is given here; in the data, inconclusive means inhibition above about 29% without an active follow-up result; inactive means below that. Not all results are given here. Entries with a potency or affinity are not part of this list.

Target: Genome polyprotein (Dengue virus type 2 (strain 16681-PDK53)) (UniProt P29991)
Assay: Dengue-2 NS5 methyltransferase inhibitors, primary screen, biochemical, confirmation dose response (AID 588689)
Conditions: Dengue-2 NS5 methyltransferase capping enzyme assay, at 25 µM, stronger effect = higher value
[1] = measured here: pilot screen replicate inhibition

Sequence of Genome polyprotein (Dengue virus type 2 (strain 16681-PDK53)) (P29991 whole entry, looked up): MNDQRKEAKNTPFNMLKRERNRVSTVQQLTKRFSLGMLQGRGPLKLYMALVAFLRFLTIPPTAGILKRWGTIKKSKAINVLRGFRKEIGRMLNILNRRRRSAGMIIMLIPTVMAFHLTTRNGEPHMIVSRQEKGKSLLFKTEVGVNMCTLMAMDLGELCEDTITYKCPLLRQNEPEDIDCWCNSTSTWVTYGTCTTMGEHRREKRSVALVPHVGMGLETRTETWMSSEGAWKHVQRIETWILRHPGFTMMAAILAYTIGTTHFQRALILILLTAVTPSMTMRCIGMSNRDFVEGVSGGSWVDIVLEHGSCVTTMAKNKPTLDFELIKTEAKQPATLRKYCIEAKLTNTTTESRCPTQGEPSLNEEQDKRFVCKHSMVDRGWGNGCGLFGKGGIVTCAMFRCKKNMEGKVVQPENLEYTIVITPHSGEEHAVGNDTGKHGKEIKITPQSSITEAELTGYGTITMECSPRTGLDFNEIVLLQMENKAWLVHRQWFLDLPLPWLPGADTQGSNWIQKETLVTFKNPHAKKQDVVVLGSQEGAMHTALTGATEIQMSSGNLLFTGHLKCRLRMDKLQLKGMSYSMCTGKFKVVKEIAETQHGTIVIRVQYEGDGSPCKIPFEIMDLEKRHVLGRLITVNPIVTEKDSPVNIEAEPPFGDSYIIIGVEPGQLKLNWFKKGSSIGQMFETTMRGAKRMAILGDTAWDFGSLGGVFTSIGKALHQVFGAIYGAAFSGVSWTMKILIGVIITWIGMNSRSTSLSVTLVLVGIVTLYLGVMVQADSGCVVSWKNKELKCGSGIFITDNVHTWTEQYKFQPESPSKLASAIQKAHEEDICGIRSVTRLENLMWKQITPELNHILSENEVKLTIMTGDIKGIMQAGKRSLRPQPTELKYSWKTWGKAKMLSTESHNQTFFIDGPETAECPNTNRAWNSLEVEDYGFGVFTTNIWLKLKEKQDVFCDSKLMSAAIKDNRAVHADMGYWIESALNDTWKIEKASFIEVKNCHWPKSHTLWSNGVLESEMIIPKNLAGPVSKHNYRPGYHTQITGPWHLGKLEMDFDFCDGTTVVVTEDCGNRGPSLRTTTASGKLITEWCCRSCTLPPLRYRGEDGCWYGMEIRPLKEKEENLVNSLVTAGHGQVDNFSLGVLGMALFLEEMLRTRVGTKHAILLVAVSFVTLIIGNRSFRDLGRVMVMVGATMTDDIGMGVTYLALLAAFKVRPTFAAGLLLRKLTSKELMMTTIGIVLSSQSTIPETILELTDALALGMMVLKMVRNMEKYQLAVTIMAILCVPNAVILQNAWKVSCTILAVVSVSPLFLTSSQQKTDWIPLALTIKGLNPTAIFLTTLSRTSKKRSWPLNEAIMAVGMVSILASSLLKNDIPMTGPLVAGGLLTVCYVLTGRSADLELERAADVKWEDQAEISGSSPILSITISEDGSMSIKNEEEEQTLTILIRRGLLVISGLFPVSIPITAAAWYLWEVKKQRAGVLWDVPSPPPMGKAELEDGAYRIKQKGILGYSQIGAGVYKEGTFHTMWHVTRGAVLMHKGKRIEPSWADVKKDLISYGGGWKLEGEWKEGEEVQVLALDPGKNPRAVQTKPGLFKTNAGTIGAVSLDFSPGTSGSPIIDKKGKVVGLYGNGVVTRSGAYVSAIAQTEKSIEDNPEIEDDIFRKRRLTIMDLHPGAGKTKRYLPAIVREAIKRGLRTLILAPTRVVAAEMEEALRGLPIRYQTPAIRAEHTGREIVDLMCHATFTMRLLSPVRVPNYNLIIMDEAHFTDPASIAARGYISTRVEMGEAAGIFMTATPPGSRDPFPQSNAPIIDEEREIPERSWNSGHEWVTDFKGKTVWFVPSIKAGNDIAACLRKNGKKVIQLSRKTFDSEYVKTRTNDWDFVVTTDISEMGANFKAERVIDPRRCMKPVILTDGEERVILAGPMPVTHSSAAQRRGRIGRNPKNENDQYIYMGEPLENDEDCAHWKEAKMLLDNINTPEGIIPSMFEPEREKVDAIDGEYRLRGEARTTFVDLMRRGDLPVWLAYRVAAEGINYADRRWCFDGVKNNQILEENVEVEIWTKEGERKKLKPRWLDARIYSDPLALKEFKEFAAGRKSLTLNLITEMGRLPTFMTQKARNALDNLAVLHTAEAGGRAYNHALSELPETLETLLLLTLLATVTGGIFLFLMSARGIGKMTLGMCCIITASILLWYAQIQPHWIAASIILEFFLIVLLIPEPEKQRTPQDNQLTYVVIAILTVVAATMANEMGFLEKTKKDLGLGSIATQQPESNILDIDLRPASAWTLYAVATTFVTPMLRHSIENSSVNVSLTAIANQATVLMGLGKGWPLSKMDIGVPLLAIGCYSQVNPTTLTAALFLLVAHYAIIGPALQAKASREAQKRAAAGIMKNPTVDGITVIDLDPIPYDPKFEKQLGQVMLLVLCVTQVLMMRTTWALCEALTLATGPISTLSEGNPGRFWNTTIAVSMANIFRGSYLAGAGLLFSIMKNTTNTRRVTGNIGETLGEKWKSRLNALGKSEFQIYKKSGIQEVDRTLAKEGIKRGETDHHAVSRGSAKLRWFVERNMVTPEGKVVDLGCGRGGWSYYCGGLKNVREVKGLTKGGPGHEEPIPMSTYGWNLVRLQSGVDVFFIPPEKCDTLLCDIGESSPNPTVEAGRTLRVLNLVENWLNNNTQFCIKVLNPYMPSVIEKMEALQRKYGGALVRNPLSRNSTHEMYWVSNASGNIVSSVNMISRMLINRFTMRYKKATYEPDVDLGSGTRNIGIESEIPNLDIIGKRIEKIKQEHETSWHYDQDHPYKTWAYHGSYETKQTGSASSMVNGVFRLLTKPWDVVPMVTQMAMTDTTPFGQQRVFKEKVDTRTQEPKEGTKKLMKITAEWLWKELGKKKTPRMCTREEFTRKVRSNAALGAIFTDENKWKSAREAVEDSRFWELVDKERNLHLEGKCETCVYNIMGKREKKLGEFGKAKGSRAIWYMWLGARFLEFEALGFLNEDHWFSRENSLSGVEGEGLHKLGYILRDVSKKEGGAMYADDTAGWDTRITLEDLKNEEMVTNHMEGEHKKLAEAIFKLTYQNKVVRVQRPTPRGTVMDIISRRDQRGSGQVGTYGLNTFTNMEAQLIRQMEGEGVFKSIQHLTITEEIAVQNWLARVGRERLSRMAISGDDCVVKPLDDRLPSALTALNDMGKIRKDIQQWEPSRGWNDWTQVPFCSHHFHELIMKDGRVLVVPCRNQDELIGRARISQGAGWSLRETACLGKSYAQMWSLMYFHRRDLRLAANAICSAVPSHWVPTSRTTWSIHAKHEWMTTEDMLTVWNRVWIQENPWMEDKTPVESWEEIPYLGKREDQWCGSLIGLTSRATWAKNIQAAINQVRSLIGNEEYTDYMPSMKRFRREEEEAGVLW

Compound | inhibition | inhibition [1]
COc1cc(C(=O)O)ccc1Cl | -1.59% (inactive) | –
Cc1cccc(N=Nc2cnc(N)s2)c1 | 0.79% (inactive) | –
CC(Oc1ccc2c(-c3ccccc3)cc(=O)oc2c1)C(=O)NCCCn1ccnc1 (stereo not drawn) | 2.17% (inactive) | –
CCC(=O)Nc1c(C)cc(C)cc1Cl | -1.67% (inactive) | –
CCC(=O)NC1=C(Nc2ccc(N)cc2)C(=O)c2ccccc2C1=O | 7.83% (inactive) | –
CC(C)NC1=C(Cl)C(=O)c2ccccc2C1=O | -0.68% (inactive) | –
CCCC(=O)Nc1ccccc1NC(=O)CCC | 0% (inactive) | –
O=C(NCCc1ccccc1)c1nc(CS(=O)(=O)c2ccc(Cl)cc2)no1 | -1.81% (inactive) | –
CCCCCC1CC(CC(=O)NC(=S)Nc2ccccc2Cl)C(=O)O1 (stereo not drawn) | -4.68% (inactive) | –
CN(C)S(=O)(=O)c1cccc2c1C(=O)c1ccccc1C2=O | -1.92% (inactive) | –
Nc1c(C(=O)O)ccc2c1C(=O)c1ccccc1C2=O | 24.7% (inactive) | –
CC1(Cc2cn(CCC#N)c3ccccc23)OCCO1 | 6.35% (inactive) | –
C/[N+]([O-])=C\C1C(=O)CC(C)(C)CC1=O | -2.92% (inactive) | –
CC1(C)CC(=O)C(C(c2cccc([N+](=O)[O-])c2)C2C(=O)CC(C)(C)CC2=O)C(=O)C1 | 0% (inactive) | –
CC1(C)CC(=O)C(C(=O)Cc2ccccc2[N+](=O)[O-])C(=O)C1 | -1.48% (inactive) | –
CCOC(=O)c1cc(CC)sc1/N=C/C1C(=O)CC(C)(C)CC1=O | -17.9% (inactive) | –
Cc1ccc2nc(SCn3nnc4ccccc4c3=O)[nH]c2c1 | -4.53% (inactive) | –
COc1ccc(OCCCC(=O)ON=C(N)c2ccccc2Cl)cc1 | 1.1% (inactive) | –
CN(CCc1ccccc1)C(=O)c1ccc(NC(=O)Cc2ccc(NC(=O)C3CCCN(C(=O)C4CCC4)C3)cc2)cc1 (stereo not drawn) | 0% (inactive) | 0.92%
COC(=O)c1ccc(NC(=O)CSc2nnc(COc3c(C)cccc3C)o2)cc1 | -9.55% (inactive) | –
CC1CCC(O)(C(C(=O)O)c2ccccc2)CC1 (stereo not drawn) | -8.55% (inactive) | –
CC1CC(=O)c2cc(-c3ccccc3)oc2C1 (stereo not drawn) | 5.14% (inactive) | –
COc1cc(NC(=O)CSc2ccc(-c3ccccn3)nn2)cc(OC)c1 | 0% (inactive) | –
O=C(NNC1CC(=O)N(c2cccc(Cl)c2)C1=O)c1cccs1 (stereo not drawn) | 3.87% (inactive) | –

Compound | inhibition | inhibition [1]
O=C1CSC(=Nc2ccc(O)cc2)N1 | -4.89% (inactive) | –
O=C1CSC(=Nc2ccc(O)cc2)N1c1ccc(O)cc1 | -5.52% (inactive) | –
CN(C(=O)CC1C(=O)NCCN1Cc1ccccc1C(F)(F)F)C1CCOCC1 (stereo not drawn) | 0.91% (inactive) | –
O=C(NCCCN1CCCC1)C1CCN(C(=O)c2cc3sccc3n2Cc2ccc(F)cc2)CC1 | -2.07% (inactive) | –
CC(/C=C/c1ccco1)=N\NC(=O)COc1ccc(C)c(C)c1 | -10.9% (inactive) | –
CC(=O)Nc1ccc(/C(N=Nc2ccccc2)=N/N=C(N)N)cc1 | 7.72% (inactive) | –
O=C(O)c1cccc(N/N=C(\N=Nc2ccccc2)c2ccccc2)c1 | 12.7% (inactive) | –
CCCCn1c(SCC2CCCO2)nc2cc(S(N)(=O)=O)ccc21 (stereo not drawn) | -11.1% (inactive) | –
CC1CCN(S(=O)(=O)c2ccc(C(=O)Nc3nnc(C4CC4)o3)cc2)CC1 | -8.7% (inactive) | –
COc1cc(NC(=O)CN2CC(c3ccccc3)CC2=O)cc(OC)c1 (stereo not drawn) | 0.73% (inactive) | –
CCn1cc(Br)c(C(=O)N2CCN(c3ccccc3)CC2)n1 | -5.15% (inactive) | –
COc1ccc(C(C#N)=C2C=C(Cl)C(=NO)C=C2Cl)cc1 | 27.6% (inactive) | –
N#CC(=C1C=C(Br)C(=NO)C=C1Cl)c1cccc2ccccc12 | 24.1% (inactive) | –
Cc1cc(C)cc(NC(=O)CS(=O)(=O)c2cccc3nsnc23)c1 | -0.79% (inactive) | –
Cc1ccc(NS(=O)(=O)Cc2ccccc2)cc1Cl | -1.36% (inactive) | –
CCC1CCCCN1S(=O)(=O)c1ccc2c(c1)CCN2C(C)=O (stereo not drawn) | -10.9% (inactive) | –
CC(=O)c1ccc(-n2c(=O)[nH]c(=O)c3c(N)c(C(=O)c4ccc(Cl)cc4)sc32)cc1 | -6.85% (inactive) | –
CC(C)(C)OC(=O)C[C@@H]1C/C=C\C[C@@H](CC(=O)N(CCO)Cc2ccccc2)C(=O)N2CCC[C@H]2COC1=O | -2.31% (inactive) | -4.54%
CC1=NN(c2ccc(C)cc2C)C(=O)C1C(c1ccccc1O)C1C(=O)N(c2ccc(C)cc2C)N=C1C (stereo not drawn) | 15.6% (inactive) | –
CC1=NN(c2ccc(C)cc2C)C(=O)C1C(c1cccc(O)c1)C1C(=O)N(c2ccc(C)cc2C)N=C1C (stereo not drawn) | 26.6% (inactive) | –
CCc1ccc(OCC(O)CNC(C)(C)C)cc1 (stereo not drawn) | -2.07% (inactive) | –
Clc1ccc(C=Cc2ccccn2)c(Cl)c1 | 3.5% (inactive) | –
CCOc1ccc(/C=C\c2nc(O)c([N+](=O)[O-])c(=O)[nH]2)cc1OCC | -0.66% (inactive) | –
O=c1[nH]c(/C=C\c2cccc(Cl)c2)nc(O)c1[N+](=O)[O-] | 15.9% (inactive) | –

Compound | inhibition | inhibition [1]
O=[N+]([O-])c1cccc(/C=C/c2nc[nH]c2[N+](=O)[O-])c1 | -14.1% (inactive) | –
O=[N+]([O-])c1cccc(/C=C/c2ccncc2)c1 | 2.32% (inactive) | –
CCOc1ccc(/C=C/c2c([N+](=O)[O-])c(=O)n(C)c(=O)n2C)cc1 | 0.74% (inactive) | –
Clc1ccc(/C=C/c2nc3ccccc3[nH]2)c(Cl)c1 | 3.38% (inactive) | -0.3%
Cn1c(/C=C/c2ccc(Cl)cc2Cl)c([N+](=O)[O-])c(=O)n(C)c1=O | 2.64% (inactive) | –
O=[N+]([O-])c1cccc(C=NN2CCCCCC2)c1 | -2.33% (inactive) | –
O=c1cc(O)c2sc3nc4c(c(C(F)(F)F)c3c2[nH]1)CCCCC4 | 0.88% (inactive) | –
Cc1cc(-c2csc(Nc3ccccn3)n2)ccc1F | -8.87% (inactive) | –
O=C(NCCCn1ccnc1)c1cccc(S(=O)(=O)Nc2ccccc2F)c1 | -2.82% (inactive) | –
COc1cccc(N=C2SC(CC(=O)Nc3ccccc3)C(=O)N2Cc2ccccn2)c1 (stereo not drawn) | -4.38% (inactive) | –
COc1ccc(-c2c(-c3cc(OC)cc(OC)c3)n(C)c3ccc(-c4ccc(OC)cc4F)cc23)cc1 | -1.04% (inactive) | –
Cc1nc(SCC(=O)N2c3ccccc3Sc3ccccc32)n[nH]1 | -1.38% (inactive) | –
O=C(CSc1nnc(-c2ccccc2)n1-c1ccccc1)N1c2ccccc2Sc2ccccc21 | -3.27% (inactive) | –
COCCCNCC(O)COc1cccc2[nH]c(C)cc12 (stereo not drawn) | 3.64% (inactive) | –
CC1(C)CC(CC(=O)O)(c2ccccc2)CCO1 (stereo not drawn) | -6.14% (inactive) | –
C=CCNC(=O)c1ccc(OC)cc1 | -4.57% (inactive) | –
Cc1ccc(S(=O)(=O)Oc2ccccc2/C=N/NC(N)=S)cc1 | -0.7% (inactive) | –
O=C(O)/C=C\c1ccccc1Oc1ccc(F)cc1 | -0.72% (inactive) | –
Cc1ccc(S(=O)(=O)Oc2ccccc2/C=C2\SC(=O)NC2=O)cc1 | 12.8% (inactive) | –
Cc1ccc(S(=O)(=O)Oc2ccccc2/C=C2/SC(=O)NC2=O)cc1 | 6.22% (inactive) | –
O=c1cc(Cl)c(-c2ccccc2)n[nH]1 | -1.61% (inactive) | –
O=C1NC(=O)C(=Cc2ccccc2)N1 | -3.98% (inactive) | –
O/N=C\c1ccccc1Oc1ccc(F)cc1 | -8.72% (inactive) | –
Cc1ccc(S(=O)(=O)Oc2ccccc2/C=N/O)cc1 | -1.81% (inactive) | –

Compound | inhibition | inhibition [1]
COc1ccc(NS(=O)(=O)c2cc(NC(=O)C3CC3)ccc2N2CCOCC2)cc1 | 0% (inactive) | –
Cn1cnc([N+](=O)[O-])c1SCC(=O)NN | 1.55% (inactive) | –
COc1ccc([N+](=O)[O-])cc1N(CC(=O)NC1CCCCC1)S(C)(=O)=O | 1.47% (inactive) | –
COc1cccc(CN2CC(C(=O)NCCOc3ccccc3F)CCC2=O)c1 (stereo not drawn) | -4.36% (inactive) | –
O=C1Cc2cc(S(=O)(=O)N3CCNCC3)ccc2N1 | 0.77% (inactive) | –
O=C(c1cccc(S(=O)(=O)N2CCN(c3ccc(F)cc3)CC2)c1)N1CCCC1 | -6.98% (inactive) | –
CCc1nc2sc(C)c(C)c2c(=O)n1CCO | -0.54% (inactive) | –
N/C(=N\S(=O)(=O)c1ccccc1)c1ccc([N+](=O)[O-])cc1 | -9.13% (inactive) | –
O=C(Oc1ccc(NC2=C(Cl)C(=O)c3ccccc3C2=O)cc1)c1ccc([N+](=O)[O-])cc1 | 11.5% (inactive) | –
CC(=O)c1cc2c(cc1F)C(C)(C)CCC2(C)C | 5.57% (inactive) | –
COc1c2ccoc2cc2oc(C)cc(=O)c12 | -4.89% (inactive) | –
COc1c2occc2c(OC)c2c(=O)cc(C)oc12 | -2.99% (inactive) | –
Cc1ccc(CC2SC(N)=NC2=O)cc1 (stereo not drawn) | 0% (inactive) | –
CC(C)(C)NC(=O)NC(=O)CN1CCN(c2ccc(O)cc2)CC1 | 1.52% (inactive) | –
Cc1cc(N)n(-c2ccc(Cl)cc2)n1 | -6.66% (inactive) | –
Cc1ccc(S(=O)(=O)n2cnc3cc([N+](=O)[O-])ccc32)cc1C | 0.8% (inactive) | –
Cn1c2nc(=O)[nH]c(=O)c-2cc2ccccc21 | -2.42% (inactive) | –
Cc1cccc(-n2cc(-c3ccc([N+](=O)[O-])cc3)[nH]c2=S)c1 | -5.13% (inactive) | –
Cc1ccc(-n2cc3ccc([N+](=O)[O-])cc3n2)cc1 | -5.66% (inactive) | –
Cc1ccc(C)c(-n2c3nc(=O)n(C)c(=O)c-3cc3ccccc32)c1 | 0% (inactive) | –
Cc1ccc(-n2c(C)nn(Cc3ccc([N+](=O)[O-])cc3)c2=O)cc1 | -7.53% (inactive) | –
Cc1ccc(-n2c3nc(=O)[nH]c(=O)c-3cc3c(C)nn(-c4ccccc4)c32)c(C)c1 | 4.54% (inactive) | –
Cc1cccc(-n2cnc3cc([N+](=O)[O-])ccc32)c1 | 0% (inactive) | –
